Results filed as inconclusive are left out. Calls of active or inactive are those of the source. The calls were made as follows: active = hit-call score of the fitted dose curve at least 0.9, where 1 is the maximum; inconclusive = response in the unintended direction; inactive = score below 0.9.

In general, AC50 refers to the midpoint of the concentration-response curve, whichever way the signal moves.

Chain of human Vascular Endothelial Growth Factor Receptor 2 (VEGFR2), KDR (gene 3791) (P35968 whole entry, looked up): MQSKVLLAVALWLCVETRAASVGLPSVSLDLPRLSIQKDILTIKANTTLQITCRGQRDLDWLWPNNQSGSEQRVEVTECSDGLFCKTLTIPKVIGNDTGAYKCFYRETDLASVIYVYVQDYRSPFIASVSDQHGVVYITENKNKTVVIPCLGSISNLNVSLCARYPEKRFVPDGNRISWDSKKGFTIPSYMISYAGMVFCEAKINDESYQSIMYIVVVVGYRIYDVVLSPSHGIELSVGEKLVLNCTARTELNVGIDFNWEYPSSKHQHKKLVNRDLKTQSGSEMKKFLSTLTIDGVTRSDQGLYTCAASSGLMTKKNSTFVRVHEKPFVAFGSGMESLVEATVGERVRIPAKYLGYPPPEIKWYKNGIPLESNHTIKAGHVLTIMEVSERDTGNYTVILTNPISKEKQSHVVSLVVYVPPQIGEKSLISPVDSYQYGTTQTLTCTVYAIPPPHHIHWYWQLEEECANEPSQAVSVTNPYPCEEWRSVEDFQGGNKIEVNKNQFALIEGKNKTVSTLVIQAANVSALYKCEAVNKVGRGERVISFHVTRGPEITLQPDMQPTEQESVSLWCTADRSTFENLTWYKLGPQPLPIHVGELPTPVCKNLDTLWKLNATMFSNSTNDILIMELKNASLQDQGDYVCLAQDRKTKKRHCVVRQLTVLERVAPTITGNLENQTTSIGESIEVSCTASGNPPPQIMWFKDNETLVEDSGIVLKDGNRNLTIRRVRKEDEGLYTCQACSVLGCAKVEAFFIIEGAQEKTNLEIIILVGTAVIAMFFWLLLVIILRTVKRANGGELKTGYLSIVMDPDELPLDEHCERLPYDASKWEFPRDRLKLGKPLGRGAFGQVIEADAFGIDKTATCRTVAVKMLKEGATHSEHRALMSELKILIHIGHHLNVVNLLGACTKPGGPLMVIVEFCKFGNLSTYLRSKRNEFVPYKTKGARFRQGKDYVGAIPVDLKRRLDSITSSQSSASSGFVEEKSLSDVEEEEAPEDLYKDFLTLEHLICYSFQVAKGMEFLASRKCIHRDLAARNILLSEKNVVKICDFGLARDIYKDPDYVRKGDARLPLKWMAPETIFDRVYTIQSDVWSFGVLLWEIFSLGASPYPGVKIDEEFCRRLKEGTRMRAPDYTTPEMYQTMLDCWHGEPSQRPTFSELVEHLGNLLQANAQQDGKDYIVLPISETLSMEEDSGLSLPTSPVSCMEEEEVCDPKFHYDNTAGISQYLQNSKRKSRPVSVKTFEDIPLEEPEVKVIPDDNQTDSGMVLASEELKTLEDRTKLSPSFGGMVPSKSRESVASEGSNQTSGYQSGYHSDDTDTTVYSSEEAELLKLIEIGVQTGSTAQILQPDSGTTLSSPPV

This test addresses human Vascular Endothelial Growth Factor Receptor 2 (VEGFR2), KDR (gene 3791) (UniProt P35968). Description: NVS_ENZ_hVEGFR2: NovaScreen (NVS) Enzymatic Assay for human Vascular Endothelial Growth Factor Receptor 2 (VEGFR2) (AID 2283230). Summed up: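 Cell-free recombinant VEGFR2 kinase, fluorescent substrate with electrophoretic mobility-shift separation; read 1 h after dosing. Screened at 25 uM in duplicate, hits to concentration-response up to 50 uM; loss-of-signal versus DMSO.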
Consider `CN(C)C(=O)NC1(c2ccccc2)CCN(CCC[C@]2(c3ccc(Cl)c(Cl)c3)CCCN(C(=O)c3ccccc3)C2)CC1`, for which the call was inactive.

On to `CCCCCCCCCCCCCCOS(=O)(=O)O`, for which the AC50 is 30.2 µM (active).

On to `CN(C)C(=O)NC1(c2ccccc2)CCN(CC[C@@]2(c3ccc(F)c(F)c3)CN(C(=O)c3ccccc3)CCO2)CC1`, for which the compound was called inactive.

For the compound `NC(=Nc1ccccc1)Nc1ccccc1`, the call was inactive.

For the compound `CCCCC(CC)COC(=O)CCCCCCCC(=O)OCC(CC)CCCC` (stereo not drawn), the result was inactive.

Regarding `Cc1occc(=O)c1O`, the compound was called inactive.

Turning to `Nc1nc(Cl)nc2c1ncn2[C@H]1C[C@H](O)[C@@H](CO)O1`, the half-maximal activity concentration (AC50) is 4.88 µM (active).

For the compound `COc1ccc(OC(F)(F)F)cc1CN[C@H]1CCCN[C@H]1c1ccccc1`, the outcome was inactive.

The values above are taken from PubChem BioAssay (EPA / NIEHS).
